From PubChem BioAssay (EPA / NIEHS)
Records with an inconclusive call do not appear. Activity calls are given as the source filed them. The calls were made as follows: active = hit-call score of the fitted dose curve at least 0.9, where 1 is the maximum; inconclusive = response in the unintended direction; inactive = score below 0.9.

Molecular target: rat Peripheral-type Benzodiazepine Receptor (PBR), Tspo (gene 24230) (UniProt P16257)
Assay: NVS_MP_rPBR: NovaScreen (NVS) Membrane Protein Assay for rat Peripheral-type Benzodiazepine Receptor (PBR) (AID 2283335)
Description: NVS_MP_rPBR is a biochemical, single-readout assay that uses extracted gene-proteins from Rat kidney membranes in a tissue-based cell-free assay. Measurements were taken 1 hour after chemical dosing in a 48-well plate.NVS_MP_rPBR is one of one assay component(s) measured or calculated from the NVS_MP_rPBR assay. It is designed to make measurements of radioligand binding, a form of binding reporter, as detected with scintillation counting signals by Filter-based radiodetection technology.Data from the assay component NVS_MP_rPBR was analyzed into 1 assay endpoint. This assay endpoint, NVS_MP_rPBR, was analyzed in the positive analysis fitting direction relative to DMSO as the negative control and baseline of activity. Using a type of binding reporter, loss-of-signal activity can be used to understand changes in the binding as they relate to the gene Tspo. Furthermore, this assay endpoint can be referred to as a primary readout, because the performed assay has only produced 1 assay endpoint. To generalize the intended target to other relatable targets, this assay endpoint is annotated to the transporter intended target family, where the subfamily is cholesterol transporter.
Binding assays used specific radioligands (tritiated, iodinated) with non-radioactive competitive displacement ligands in agonist or antagonist protocols (as indicated) and various reference compounds and inhibitors to titrate specific binding to receptors and transporters. Most enzyme assays (CYPs, kinases, phosphatases, proteases, HDACs) used recombinant protein and specific substrates (fluorescence mostly, some colorimetric and radioactive) and inhibitors, followed by a biochemical separation of substrate and product. All assays for the biochemical HTS were initially run in duplicate at a single concentration (10 uM for CYP450 assays and 25 uM for all others). […] Each assay was run with positive and negative controls, and concurrent controls on every plate. The follow-up (secondary) screen tested active chemical-pairs in concentration series, as well as a few additional assays not tested in the primary screen, some selected negative inactives, and several cases re-run in the concentration series for confirmatory purposes.

Chain of rat Peripheral-type Benzodiazepine Receptor (PBR), Tspo (gene 24230) (P16257 whole entry, looked up): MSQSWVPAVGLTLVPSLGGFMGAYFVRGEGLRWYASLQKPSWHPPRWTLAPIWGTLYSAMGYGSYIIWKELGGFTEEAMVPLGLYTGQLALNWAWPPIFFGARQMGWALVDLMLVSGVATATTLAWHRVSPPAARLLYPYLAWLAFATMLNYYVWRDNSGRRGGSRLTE

SMILES	AC50	outcome
Cc1ccc(S(=O)(=O)C(I)I)cc1	7.18 µM (active)	
O=C1c2c(O)ccc(Nc3ccc(CCO)cc3)c2C(=O)c2c([N+](=O)[O-])ccc(O)c21	2.38 µM (active)	
CCN(CC)c1ccc(C=O)c(O)c1		inactive
CCCCCCCCCCCCCC[P+](CCCC)(CCCC)CCCC	12.2 µM (active)	
CC(C)Nc1ccc(NC(C)C)c2c1C(=O)c1ccccc1C2=O	0.666 µM (active)	
CCCCCCCC/C=C\CCCCCCCC(=O)N(C)CC(=O)O		inactive
CCN=C1C=CC(=C(c2ccc(N(CC)CC)cc2)c2ccc(N(CC)CC)cc2)c2ccccc21	0.185 µM (active)	
CCN(CC)c1ccc(C=O)cc1		inactive
CCc1cc(Cc2cc(CC)c(N)c(CC)c2)cc(CC)c1N	6.66 µM (active)	
O=C(c1ccccc1)c1ccc(O)cc1O		inactive
O=C(c1ccccc1)c1ccc(Cl)cc1	12.6 µM (active)	
CCN=c1cc2oc3cc(NCC)c(C)cc3c(-c3ccccc3C(=O)OCC)c-2cc1C	5.08 µM (active)	
